Source: PubChem BioAssay (NCI)
About 83,000 compounds went through this panel and 20% of them were active in at least one assay; those are over-represented in the sample as a whole.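 Treatment: one concentration, 48 hours, 96-well format. Scoring: percent growth, with anything below 10 considered active.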 A number with no mark means an inactive call. The source made the active and inactive calls.

What was measured:
Assay in all cases: NCI-60 one-dose screen, 48 h (100 = growth as untreated, 0 = no growth, -100 = all killed)
SK-MEL-2 melanoma = conditions: 10 µM unless noted
SN12C renal = conditions: 10 µM unless noted
UO-31 renal = conditions: 10 µM unless noted
TK-10 renal = conditions: 10 µM unless noted
ACHN renal = conditions: 10 µM unless noted
CAKI-1 renal = conditions: 10 µM unless noted
A498 renal = conditions: 10 µM unless noted
CCRF-CEM leukemia = conditions: 10 µM unless noted
MOLT-4 leukemia = conditions: 10 µM unless noted
SR leukemia = conditions: 10 µM unless noted
RPMI-8226 leukemia = conditions: 10 µM
OVCAR-5 ovarian = conditions: 10 µM unless noted
OVCAR-4 ovarian = conditions: 10 µM unless noted
SK-OV-3 ovarian = conditions: 10 µM
IGROV1 ovarian = conditions: 10 µM unless noted
OVCAR-3 ovarian = conditions: 10 µM unless noted
HS 578T breast = conditions: 10 µM unless noted
NCI/ADR-RES ovarian = conditions: 10 µM unless noted
OVCAR-8 ovarian = conditions: 10 µM unless noted

Compound	growth (SK-MEL-2 melanoma)	growth (SN12C renal)	growth (UO-31 renal)	growth (TK-10 renal)	growth (ACHN renal)	growth (CAKI-1 renal)	growth (A498 renal)	growth (CCRF-CEM leukemia)	growth (MOLT-4 leukemia)	growth (SR leukemia)	growth (RPMI-8226 leukemia)	growth (OVCAR-5 ovarian)	growth (OVCAR-4 ovarian)	growth (SK-OV-3 ovarian)	growth (IGROV1 ovarian)	growth (OVCAR-3 ovarian)	growth (HS 578T breast)	growth (NCI/ADR-RES ovarian)	growth (OVCAR-8 ovarian)
O=C1c2ccccc2-c2nnc(-c3ccc(Br)cc3)cc21	-0.262% (active)	27.9%	46.9%	119%	34.8%	60.3%	97%	20.7%	4.61% (active)	11.6%	27.4%	110%	10.1%	91.6%	40.4%	-23% (active)	48.2%	9.3% (active)	
Cc1ccc(-c2nnc(COc3ccc(-c4nnc(N)s4)cc3)o2)cc1	104%	82.2%	91.7%	106%	107%	94.8%	103%	47.7%	77.6%	5.12% (active)		113%	58%	80.7%	108%	98.1%	85%	95%	100%
O=C1CC(c2ccsc2)c2snc(-c3ccc(Cl)cc3)c2N1 (stereo unspecified)	27.3%	54%	48.4%	53.8%	53%	26.6%	24.2%	16.3%	14.5%		12.5%	47.7%		-3.45% (active)	40.7%	-14% (active)	46%	16.8%	40.8%
Cc1cc(Cl)c2c(Cl)ccc(Cl)c2n1	81.4%	113%	89.8%	112%	105%	95%	104%	98.7%	95.6%	91.9%	107%	101%	128%	97.7%	111%	105%	119%	114%	
O=C(NCc1ccco1)C1CCN(S(=O)(=O)c2ccc(Cl)cc2)CC1	82.6%	78.3%	57.5%	104%	83.5%	70.4%	59%	-22.6% (active)	47.2%	19.5%	-24.6% (active)	103%		94.5%			68.9%	66.6%	80.4%
Cc1nc2cc(Nc3nc(NCCO)nc(Nc4ccc(F)cc4)n3)ccc2n1Cc1ccccc1	122%	91.1%	78.8%	133%	98.3%	100%	66.2%	1.93% (active)		14.9%	14.2%	114%	95.3%	105%	88.9%	90.2%	107%	97.7%	80%
CCOC(=O)c1c(Cl)c2c(n1Cc1cc(OC)cc(OC)c1)-c1oncc1CCC2	44.6%	38.9%	44.6%	55.1%	48.3%	31.3%	-13% (active)	7.48% (active)	30%	4.7% (active)	9.5% (active)	49.5%		27.5%		-17.6% (active)	29.6%	8.44% (active)	38.9%
CCCCCCCCCCCCSC1=CC(=O)C=CC1=O	90.1%	55.1%	52.8%	118%	81%	52.6%	107%	-10% (active)	-0.985% (active)		-8.18% (active)	89.7%		82.3%	-26.6% (active)	73.2%	63.8%	59.8%	35.1%
CC1(C)N=C(N)N=C(N)N1c1cccc(OCCOc2cccc([N+](=O)[O-])c2)c1	39.4%	28.8%	78.4%	71.8%	89.9%	90.1%	91%	29.7%	26%		52.4%	32%	81.3%	70%	29.7%	45.3%	82%	107%	105%
COC(=O)[C@H]1CCCN1C(=O)[C@H]1CCCN1C(=O)[C@@H](Cc1c[nH]c2ccccc12)NC(=S)Nc1cc(C(F)(F)F)cc(C(F)(F)F)c1	93.2%	43.2%	41.1%	78.4%	44.3%	28.5%	56%	36%	21.2%	14.4%		76.4%	44.6%	77.2%	22.7%	48.3%	12.3%	89.9%	66.8%
C[C@H]1C(=O)C23CCC1C[C@@]21O[C@@H]2C(C)(C)C=CC(=O)C23COC1=O	104%	103%	81.5%	98.9%	104%	101%	92%	71.7%	102%	102%	93.5%	109%	108%	102%	110%	126%	109%	106%	
COc1ccc(C2CC(c3cc(OC)c(OC)c(OC)c3)=NN2c2ccc(S(N)(=O)=O)cc2)cc1 (stereo unspecified)	83.2%	73.7%	29.8%	66.4%	76.5%	67.3%	44.5%	41.3%		33.2%	4.35% (active)	92.3%	69.9%	88.3%	73.9%	77.5%	66.7%	55.4%	61.9%
O=S(=O)(Nc1ncccn1)c1ccc(Nc2ccc3nnc(-c4ccncc4)n3n2)cc1	125%	93.9%	81%	115%	98.6%	99.6%	87.5%	94.3%		102%	109%	94.3%	93.8%	103%	105%	104%	84.3%	102%	103%
O=C1C(Br)=C(c2ccccc2)C(=O)C(Br)=C1c1ccccc1	99.6%	95.2%	77.9%	102%	92.2%	94%	67.3%	31.9%	52.7%		99.2%	96.7%		95.4%	105%	110%	97.2%	103%	91.9%
CSc1ccc(OC(C)=O)cc1C	92.7%	104%	77.2%	91.1%	98%	96.4%	86.3%	88.5%			101%	99.4%	99.6%	95%	103%	106%	103%	103%	100%
COc1ccc(Cn2c(Br)c3c(c2-c2cc(OC)c(OC)c(OC)c2)CCc2sc(N)nc2-3)cc1	50.3%	31.9%	35.2%	46.2%	42.1%	44.7%	-15.8% (active)	3.52% (active)			21.2%	37.1%		3.83% (active)	36.7%	-25.5% (active)	8.13% (active)	3.87% (active)	12.3%
COC(=O)[C@@H]1CCCN1C(=O)[C@@H]1CCCN1C(=O)[C@@H](Cc1c[nH]c2ccccc12)NC(=S)Nc1cc(C(F)(F)F)cc(C(F)(F)F)c1	39.9%	65.7%	41.4%	83.5%	61.9%	56.9%	99.6%	19.9%	22.3%	-17.5% (active)		91%	42%	90.9%	36%	44.1%	59.2%	99.8%	
